# The list is not random: actives were taken first. Their share in the collection is about 2.7%.
# ATG4B inhibitor: ATG4B protease inhibitors, primary screen, biochemical, fluorescence, uHTS; Cysteine protease ATG4B (Homo sapiens), Q9Y4P1; ATG4B cleavage of LC3-PLA2, NBD-HPC fluorescence, 1 h; inhibition, % at 8.33 µM; 0.51% of 340,000 active; in the data active = inhibition above about 40%
# Target sequence (Q9Y4P1 whole entry, looked up): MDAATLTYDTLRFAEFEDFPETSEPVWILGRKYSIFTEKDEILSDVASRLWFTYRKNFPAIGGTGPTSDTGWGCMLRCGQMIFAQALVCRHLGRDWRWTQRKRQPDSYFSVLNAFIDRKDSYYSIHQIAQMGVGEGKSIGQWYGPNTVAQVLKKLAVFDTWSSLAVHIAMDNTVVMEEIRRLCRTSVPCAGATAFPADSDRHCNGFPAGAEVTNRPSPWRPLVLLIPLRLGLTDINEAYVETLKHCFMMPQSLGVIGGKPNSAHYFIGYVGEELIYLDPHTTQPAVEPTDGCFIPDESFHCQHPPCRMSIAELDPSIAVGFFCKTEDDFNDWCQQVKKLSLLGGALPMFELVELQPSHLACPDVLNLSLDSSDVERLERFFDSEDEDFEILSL
# SKN-1 block: suppressors of acrylamide-induced Pgst-4::GFP reporter in worms, primary screen, SKN-1 inhibitor project, whole organism, uHTS, GFP/RFP fluorescence ratio, strain VP596. C. elegans VP596 Pgst-4::GFP/RFP ratio, 24 h. inhibition, % at 21.8 µM. 0.49% of 360,000 active. AID 624304, 2012;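 active = interference check ratio from 0.5 to 1.5 plus GFP to RFP signal ratio inhibition reaching or exceeding a fixed threshold, cut at about 30% in these data, passing the limit was not always enough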
# F508del corr: F508del CFTR correction, initial screen, CFBE line, single point | activity (quench increase), % at 7.58 µM | 0.36% of 350,000 active | CFBE cells, YFP halide quenching; stimulated with forskolin plus potentiator P3; % fluorescence drop versus neutral controls | AID 720511, 2013;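 active = mean added fluorescence quench of at least 8% versus neutral control, with both replicates also reaching 8%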;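 also: cells transiently co-express mutant CFTR-F508del with the halide-sensitive YFP; corrector assay measuring rescue of mutant channel to the surface after 24 h compound exposure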
# MPTP inh: mitochondrial permeability transition pore inhibitors, primary screen, biochemical, isolated mouse mitochondria, absorbance; Ca2+ swelling absorbance, 30 min; inhibition, % at 10 µM; 1.4% of 360,000 active; AID 602449, 2012;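 active = inhibition of 50% or more, scaled per plate between neutral and stimulator controls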;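 also: 0% = DMSO wells given calcium and 100% = 1 mM EGTA wells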
# CendR NRP1 mod: modulators of CendR peptide binding to NRP-1, primary screen, biochemical, fluorescence polarization, uHTS | 0.85% of 360,000 active | inhibition, % at 25 µM | FAM-RPARPAR peptide binding to NRP-1 | AID 602438, 2012 | Neuropilin-1 (Homo sapiens), O14786;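 active = inhibition or corrected inhibition above about 18%, plus a signal ratio from 0.5 to 1.5, limit read from the data, passing the limit was not always enough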
# ATG4B conf: ATG4B protease inhibitors, retest, confirmation, biochemical, fluorescence, single concentration; shares compounds with ATG4B inhibitor; ATG4B protease fluorescent substrate cleavage assay; inhibition, % at 8.33 µM; 92% of 320 active; in the data active = inhibition above about 39%
# PLA2 ctr: PLA2 enzyme inhibition, counter-screen for ATG4B inhibitor project, biochemical, single concentration, uHTS hits; shares compounds with ATG4B inhibitor; purified PLA2, NBD-C6-HPC fluorescence, 45 min; inhibition, % at 8.33 µM; 66% of 1,600 active; in the data active = inhibition above about 50%
# Target sequence (P04054 whole entry, looked up): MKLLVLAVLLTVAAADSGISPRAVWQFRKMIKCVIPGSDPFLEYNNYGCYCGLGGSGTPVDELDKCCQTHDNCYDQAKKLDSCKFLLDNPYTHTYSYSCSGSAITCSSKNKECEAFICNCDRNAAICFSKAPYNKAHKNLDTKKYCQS
# Rh123 counter: fluorescence retest of MPTP screen hits in isolated mitochondria, single concentration; shares compounds with MPTP inh; membrane potential, Rhodamine 123 fluorescence; inhibition, % at 10 µM; 78% of 5,000 active; in the data active = inhibition above about 22%;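 also: 0% = DMSO vehicle and 100% = positive control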
# * = called active by the depositor; nt = no result given.
SMILES,ATG4B inhibitor,SKN-1 block,F508del corr,MPTP inh,CendR NRP1 mod,PLA2 ctr,others
O=C(N[C@@H]1CC[C@H](CCNS(=O)(=O)c2ccccc2)O[C@H]1CO)c1cccc(F)c1,nt,nt,-2,nt,nt,nt,
CC(/C=C1\SC(=S)N(NC(=O)c2ccc(C)cc2)C1=O)=C\c1ccccc1,1,-5,nt,0,3,nt,
Cc1nc(N2CCN(C(=O)c3cccs3)CC2)c2c3c(sc2n1)CCCC3,78*,0,nt,1,-4,86*,
NCC[C@H]1CC[C@H](NC(=O)CCN2CCCCC2)[C@@H](CO)O1,nt,nt,0,nt,nt,nt,
Nc1c(-c2ccccc2)c(CSc2nc3ccccc3[nH]2)nn1-c1cccc(Cl)c1,43*,-2,nt,5,1,58*,
CN(C)c1ccc(C=c2c3cc(O)ccc3n3c2cc(-c2ccccc2)[n+]3C)cc1,32,64,3,53*,-201,nt,Rh123 counter=59*
CN(C)NC(=S)Nc1cccc(C(F)(F)F)c1,-4,-7,0,-2,2,nt,
Cc1ccc(C(=O)Nc2nc(-c3ccco3)c(-c3ccco3)s2)o1,40*,0,-3,0,-43,47,ATG4B conf=64*
Cc1ccc(NS(=O)(=O)c2ccc(-n3cccn3)cc2)cc1C,-10,10,1,2,3,nt,
C[C@@H]1CN([C@@H](C)CO)C(=O)c2cc(NS(=O)(=O)c3cccs3)ccc2O[C@H]1CN(C)Cc1ccc(-c2ccccc2)cc1,nt,nt,0,nt,nt,nt,
C[C@@H]1CN([C@@H](C)CO)C(=O)c2cccc(NC(=O)Nc3ccc(C(F)(F)F)cc3)c2O[C@H]1CN(C)C,nt,nt,3,nt,nt,nt,
COc1ccc(C=O)cc1CN1CCCN(Cc2ccccc2F)S1(=O)=O,53*,3,2,1,1,56*,
CC(=O)Nc1cc(C(=O)N2CCc3ccccc3C2)ccc1Sc1ccc(Cl)cc1,40*,-15,nt,8,-3,51*,
Fc1cnc(N2CCc3ccccc32)nc1N1CCc2ccccc21,1,0,nt,-1,-12,nt,
CCOC(=O)C1=C(c2ccccc2)NC(SCC(=O)Nc2ccc(C)cc2)=C(C#N)C1c1ccco1 (stereo not given),7,8,3,20,-1,nt,
C[C@H]1CN([C@@H](C)CO)S(=O)(=O)c2ccc(-c3ccc(C(=O)N(C)C)cc3)cc2O[C@@H]1CN(C)C(=O)C1CCCCC1,nt,nt,-2,nt,nt,nt,
S=C(NCCSCc1c(Cl)cccc1Cl)Nc1ccccc1,45*,3,nt,79*,1,50*,Rh123 counter=86*
COc1cccc(C(=O)Nc2ccc3c(c2)OC[C@@H](C)N(C(C)=O)C[C@@H](C)[C@@H](OC)CN(C)C3=O)c1,nt,nt,0,nt,nt,nt,
S=C(NCc1ccccc1)Nc1cccc(Cl)c1,50*,1,-3,97*,-5,43,ATG4B conf=59*;Rh123 counter=101*
COCC(=O)N[C@@H]1CC[C@@H](CC(=O)NCc2ccccc2OC)O[C@H]1CO,nt,nt,0,nt,nt,nt,
O=[N+]([O-])c1ccc(N/N=C/c2sc(N3CCOCC3)nc2-c2ccccc2)c(S(=O)(=O)Nc2ccccc2Cl)c1,62*,-5,nt,91*,-193,26,Rh123 counter=65*
O=c1cc(-c2ccccc2Cl)oc2c(NS(=O)(=O)c3cc(Cl)cc(Cl)c3O)ccc(O)c12,101*,4,nt,70*,-50,103*,Rh123 counter=6
c1ccc(Nc2c3c(nc4ccccc24)CCC3)cc1,23,-4,-1,45,6,nt,
O=C(c1ccc2c(=O)n(Cc3ccc(Cl)cc3)c(=S)[nH]c2c1)N1CCCC1,6,-13,-1,-2,-5,nt,
Cc1ccc(NC(=S)NCc2ccccc2)cc1[N+](=O)[O-],54*,1,nt,99*,1,63*,Rh123 counter=91*
SMILES,ATG4B inhibitor,SKN-1 block,F508del corr,MPTP inh,CendR NRP1 mod,PLA2 ctr,others
COc1cc(-c2nc(-c3ccccc3)c(-c3ccc(F)cc3)[nH]2)cc2c1OCO2,10,8,nt,89*,-5,nt,Rh123 counter=63*
O=C(Oc1c(-c2ccccc2)c(=O)n2c3c(cccc13)CC2)c1ccccc1,70*,-1,0,3,0,65*,
Cc1onc(-c2ccccc2)c1CNC(=O)Nc1cccc(Cl)c1,46*,12,0,78*,8,44,ATG4B conf=73*;Rh123 counter=85*
N#C/C(=C\c1ccc(-c2ccccc2[N+](=O)[O-])o1)C(=O)Nc1nc(-c2cccs2)cs1,67*,9,nt,21,-3,76*,
Cc1ccc(-c2csc(N/N=C/c3ccco3)n2)cc1,41*,60*,nt,2,-6,38,
CN(C)c1ccc(NS(=O)(=O)c2cc(Cl)ccc2Cl)cc1,-6,1,nt,1,-9,nt,
COc1ccc(-c2nnn(Cc3ccccc3F)n2)cc1,-5,5,nt,0,-6,nt,
O=C(Nc1nc(COc2ccccc2)cs1)c1ccccc1F,54*,17,nt,1,0,33,
Cc1ccc(S(=O)(=O)N2CCC(=O)N([C@H](COCc3cccc(Cl)c3)C(C)C)CC2)cc1,nt,0,1,-1,-2,nt,
O=C(O)c1cccc(NC(=S)N/N=C/c2ccccc2OCc2cccc(Br)c2)c1,47*,-10,2,19,2,54*,
S=C(NCc1ccccc1)NC1CCCc2ccccc21 (stereo not given),78*,5,-1,1,19,78*,
CC(=O)NC[C@@H]1[C@H](c2ccc(-c3ccccc3)cc2)[C@H](CO)N1C(=O)C1CCC1,nt,nt,0,nt,nt,nt,
COc1ccc(Cl)cc1C(=O)NC(=S)Nc1cc(-c2nc3ccccc3[nH]2)ccc1C,66*,13,nt,3,13,79*,
Cc1ccccc1OCCCCCNCCO,12,7,-2,-2,8,nt,
O=C(NCc1cccnc1)c1ccc(-c2ccc(F)c(F)c2)c2ccoc12,nt,28,0,92*,7,nt,Rh123 counter=84*
Cc1ccccc1C(=O)Nc1cc(S(=O)(=O)N2CCCCC2)ccc1N1CCN(C)CC1,-5,-1,nt,28,2,nt,

# From PubChem BioAssay
